log2 fold change data for 39 targets are collected here from the supplement of paper PMC10849652.

About 7,900 targets were measured; listed, in parts, are those with a hit and a random draw of the rest. About 0.6% of all pairs of compound and target were hits. A number with no mark means an inactive call.

Sequence of UniProt P29966 (P29966 whole entry, looked up): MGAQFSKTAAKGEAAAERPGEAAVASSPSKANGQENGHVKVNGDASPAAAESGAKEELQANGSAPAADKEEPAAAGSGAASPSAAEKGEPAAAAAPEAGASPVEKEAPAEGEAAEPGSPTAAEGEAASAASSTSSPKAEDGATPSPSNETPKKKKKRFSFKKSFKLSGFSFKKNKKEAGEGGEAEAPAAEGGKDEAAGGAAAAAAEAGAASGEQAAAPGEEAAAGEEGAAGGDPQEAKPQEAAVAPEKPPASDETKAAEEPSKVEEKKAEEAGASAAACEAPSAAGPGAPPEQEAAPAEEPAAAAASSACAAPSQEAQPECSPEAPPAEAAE
Sequence of UniProt Q8IWA4 (Q8IWA4 whole entry, looked up): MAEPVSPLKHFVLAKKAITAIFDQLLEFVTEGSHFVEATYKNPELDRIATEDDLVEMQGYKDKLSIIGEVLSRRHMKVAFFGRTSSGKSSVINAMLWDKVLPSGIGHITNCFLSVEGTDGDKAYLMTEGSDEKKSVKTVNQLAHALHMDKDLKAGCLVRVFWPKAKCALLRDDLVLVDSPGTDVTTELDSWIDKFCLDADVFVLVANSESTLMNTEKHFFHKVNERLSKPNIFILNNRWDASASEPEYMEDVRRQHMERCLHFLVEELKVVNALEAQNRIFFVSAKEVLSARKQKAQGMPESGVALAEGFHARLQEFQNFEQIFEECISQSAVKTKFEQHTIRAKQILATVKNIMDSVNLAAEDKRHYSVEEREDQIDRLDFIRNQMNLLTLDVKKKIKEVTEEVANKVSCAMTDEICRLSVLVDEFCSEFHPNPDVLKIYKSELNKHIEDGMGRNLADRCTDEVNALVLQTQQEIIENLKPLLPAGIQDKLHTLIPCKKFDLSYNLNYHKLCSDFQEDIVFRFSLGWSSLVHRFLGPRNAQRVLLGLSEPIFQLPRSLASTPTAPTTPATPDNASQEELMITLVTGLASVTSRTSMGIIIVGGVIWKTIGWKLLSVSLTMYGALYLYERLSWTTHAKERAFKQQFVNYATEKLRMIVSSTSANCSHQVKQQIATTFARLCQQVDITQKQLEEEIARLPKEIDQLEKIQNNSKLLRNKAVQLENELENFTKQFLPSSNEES
Sequence of UniProt Q32MZ4 (Q32MZ4 whole entry, looked up): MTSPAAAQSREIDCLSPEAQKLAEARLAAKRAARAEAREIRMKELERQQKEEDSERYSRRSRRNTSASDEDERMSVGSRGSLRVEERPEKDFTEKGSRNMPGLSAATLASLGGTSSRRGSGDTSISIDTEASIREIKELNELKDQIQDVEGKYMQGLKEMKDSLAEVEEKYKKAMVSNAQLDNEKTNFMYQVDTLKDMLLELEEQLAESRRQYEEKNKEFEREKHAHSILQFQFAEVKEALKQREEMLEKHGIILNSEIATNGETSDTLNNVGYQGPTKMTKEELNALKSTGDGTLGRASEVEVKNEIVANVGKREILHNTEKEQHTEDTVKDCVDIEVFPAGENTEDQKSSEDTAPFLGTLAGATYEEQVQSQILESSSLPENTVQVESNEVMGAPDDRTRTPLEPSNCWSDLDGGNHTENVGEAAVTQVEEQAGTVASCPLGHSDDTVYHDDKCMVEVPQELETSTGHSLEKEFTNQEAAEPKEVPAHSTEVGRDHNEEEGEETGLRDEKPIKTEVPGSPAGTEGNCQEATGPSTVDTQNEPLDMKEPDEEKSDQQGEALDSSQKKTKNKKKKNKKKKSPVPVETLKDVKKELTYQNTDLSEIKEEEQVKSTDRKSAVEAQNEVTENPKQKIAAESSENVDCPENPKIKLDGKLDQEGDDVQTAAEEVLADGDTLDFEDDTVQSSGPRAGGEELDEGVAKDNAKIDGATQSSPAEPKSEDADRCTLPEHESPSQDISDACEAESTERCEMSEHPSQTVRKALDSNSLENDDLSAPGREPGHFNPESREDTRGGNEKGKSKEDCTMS
Sequence of UniProt Q9UBF1 (Q9UBF1 whole entry, looked up): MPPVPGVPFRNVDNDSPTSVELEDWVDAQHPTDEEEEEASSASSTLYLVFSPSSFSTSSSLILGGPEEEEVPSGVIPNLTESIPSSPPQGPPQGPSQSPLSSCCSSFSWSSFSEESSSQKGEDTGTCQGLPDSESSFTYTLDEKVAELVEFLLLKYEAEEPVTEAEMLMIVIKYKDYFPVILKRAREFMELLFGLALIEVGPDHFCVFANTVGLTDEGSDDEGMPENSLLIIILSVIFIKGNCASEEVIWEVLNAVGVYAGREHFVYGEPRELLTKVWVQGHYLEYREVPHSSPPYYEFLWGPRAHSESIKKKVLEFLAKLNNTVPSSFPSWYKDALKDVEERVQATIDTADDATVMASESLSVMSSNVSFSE
Sequence of UniProt Q8IYU8 (Q8IYU8 whole entry, looked up): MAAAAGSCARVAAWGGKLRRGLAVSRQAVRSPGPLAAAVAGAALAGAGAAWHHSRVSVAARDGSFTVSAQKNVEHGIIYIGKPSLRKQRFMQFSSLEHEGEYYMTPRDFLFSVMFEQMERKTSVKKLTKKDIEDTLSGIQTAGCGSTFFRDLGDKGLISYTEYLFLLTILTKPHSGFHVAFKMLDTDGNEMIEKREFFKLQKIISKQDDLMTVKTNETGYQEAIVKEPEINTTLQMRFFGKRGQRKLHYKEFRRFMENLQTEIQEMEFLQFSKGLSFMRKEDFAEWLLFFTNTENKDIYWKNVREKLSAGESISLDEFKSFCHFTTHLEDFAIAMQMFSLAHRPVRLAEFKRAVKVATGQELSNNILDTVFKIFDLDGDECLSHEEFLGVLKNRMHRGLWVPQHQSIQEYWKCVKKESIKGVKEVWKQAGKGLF
Sequence of UniProt P22692 (P22692 whole entry, looked up): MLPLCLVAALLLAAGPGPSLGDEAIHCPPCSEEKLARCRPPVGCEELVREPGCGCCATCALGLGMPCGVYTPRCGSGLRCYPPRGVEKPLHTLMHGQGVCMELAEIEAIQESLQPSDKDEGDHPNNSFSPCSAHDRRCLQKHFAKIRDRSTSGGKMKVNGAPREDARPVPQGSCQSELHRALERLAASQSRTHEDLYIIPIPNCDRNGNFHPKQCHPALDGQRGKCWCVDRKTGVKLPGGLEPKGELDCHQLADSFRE
Sequence of UniProt Q9BPX6 (Q9BPX6 whole entry, looked up): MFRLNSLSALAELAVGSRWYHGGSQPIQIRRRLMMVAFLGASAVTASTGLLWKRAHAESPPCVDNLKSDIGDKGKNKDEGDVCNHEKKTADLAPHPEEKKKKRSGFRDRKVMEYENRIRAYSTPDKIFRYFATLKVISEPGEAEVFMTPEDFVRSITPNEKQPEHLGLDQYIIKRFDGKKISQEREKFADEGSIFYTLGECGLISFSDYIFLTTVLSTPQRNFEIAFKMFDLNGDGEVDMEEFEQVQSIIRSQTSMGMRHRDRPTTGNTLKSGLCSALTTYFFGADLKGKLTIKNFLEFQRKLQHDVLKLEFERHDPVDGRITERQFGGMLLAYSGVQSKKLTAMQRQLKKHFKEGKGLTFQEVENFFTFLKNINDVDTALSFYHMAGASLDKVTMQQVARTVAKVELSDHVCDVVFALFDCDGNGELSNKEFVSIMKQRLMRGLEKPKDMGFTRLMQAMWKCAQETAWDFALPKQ
Sequence of UniProt Q6N075 (Q6N075 whole entry, looked up): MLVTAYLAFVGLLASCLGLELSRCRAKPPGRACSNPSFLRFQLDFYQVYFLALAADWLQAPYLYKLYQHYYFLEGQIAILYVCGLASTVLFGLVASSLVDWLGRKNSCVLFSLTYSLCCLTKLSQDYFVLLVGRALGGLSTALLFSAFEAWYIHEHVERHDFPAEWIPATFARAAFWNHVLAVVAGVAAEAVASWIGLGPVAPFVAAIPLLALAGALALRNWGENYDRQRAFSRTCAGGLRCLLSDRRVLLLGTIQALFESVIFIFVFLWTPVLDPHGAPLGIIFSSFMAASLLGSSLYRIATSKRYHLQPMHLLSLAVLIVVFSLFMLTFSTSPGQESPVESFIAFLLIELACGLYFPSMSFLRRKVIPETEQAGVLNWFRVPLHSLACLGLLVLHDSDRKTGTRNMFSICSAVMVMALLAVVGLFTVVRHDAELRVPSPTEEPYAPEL
Sequence of UniProt O95372 (O95372 whole entry, looked up): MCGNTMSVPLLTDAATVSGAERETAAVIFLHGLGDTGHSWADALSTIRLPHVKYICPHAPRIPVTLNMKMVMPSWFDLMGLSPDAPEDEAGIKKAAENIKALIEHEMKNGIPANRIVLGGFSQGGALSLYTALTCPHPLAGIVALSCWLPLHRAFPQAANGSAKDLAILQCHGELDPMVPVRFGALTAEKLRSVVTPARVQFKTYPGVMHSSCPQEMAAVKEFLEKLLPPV
Sequence of UniProt Q08431 (Q08431 whole entry, looked up): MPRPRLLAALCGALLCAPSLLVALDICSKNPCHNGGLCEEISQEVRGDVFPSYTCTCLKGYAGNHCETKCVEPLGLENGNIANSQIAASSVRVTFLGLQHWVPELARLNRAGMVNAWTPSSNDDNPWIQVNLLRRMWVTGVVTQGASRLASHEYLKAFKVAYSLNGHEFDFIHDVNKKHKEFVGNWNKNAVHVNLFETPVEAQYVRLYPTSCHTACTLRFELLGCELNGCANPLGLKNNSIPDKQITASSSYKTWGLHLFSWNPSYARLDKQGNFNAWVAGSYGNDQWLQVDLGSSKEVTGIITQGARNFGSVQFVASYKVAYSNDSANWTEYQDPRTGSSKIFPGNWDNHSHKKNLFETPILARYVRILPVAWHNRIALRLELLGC
Sequence of UniProt Q9H6V9 (Q9H6V9 whole entry, looked up): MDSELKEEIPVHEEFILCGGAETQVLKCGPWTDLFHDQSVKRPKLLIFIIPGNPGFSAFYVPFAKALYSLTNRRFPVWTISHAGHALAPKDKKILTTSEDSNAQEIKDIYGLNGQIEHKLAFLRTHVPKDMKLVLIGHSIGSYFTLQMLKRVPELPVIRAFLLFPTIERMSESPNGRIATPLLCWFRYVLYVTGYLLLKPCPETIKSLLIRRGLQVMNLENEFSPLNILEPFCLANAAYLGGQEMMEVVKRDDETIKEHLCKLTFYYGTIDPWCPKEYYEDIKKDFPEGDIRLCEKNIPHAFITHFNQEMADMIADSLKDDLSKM
Sequence of UniProt P14174 (P14174 whole entry, looked up): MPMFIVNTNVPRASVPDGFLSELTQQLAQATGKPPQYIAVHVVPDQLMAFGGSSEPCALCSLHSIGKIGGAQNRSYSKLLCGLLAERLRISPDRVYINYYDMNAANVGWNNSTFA

Compound in the first assay: Cc1ncc(-c2ccnc(Nc3ccc(S(C)(=O)=O)cc3)n2)n1C(C)C
The assay is described as follows: log2 fold change, soluble protein after heating vs DMSO (PISA); higher = thermal stabilisation; K562 cells, 10 uM, 30 min; active = over 0.2 and 3.5 SD of the protein, either way, in both replicates (recomputed). In short, it runs like this: (§1)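 Aliquots of K562 cells (2×10^6 cells/mL) treated with 10 μM compound for 30 min were heated for 3 min over 48°C-58°C. After pooling and extraction in PBS with 0.5% NP-40 at 4°C, soluble protein from a 21,000xg, 90 min spin was quantified by TMTpro 16plex LC-MS/MS with channel sums equalised. Thermal stability is expressed against control samples, from duplicates, as a log2 fold change.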
For MIEF1 (UniProt Q9NQG6), the log2 fold change was 0.145.

Consider LDAH isoform 2 (UniProt Q9H6V9), for which the log2 fold change was -0.035.

With MAPKAPK2 (UniProt P49137), the log2 fold change is -0.011.

For LIAS (UniProt O43766), the log2 fold change is -0.059.

Regarding MFSD5 isoform 2 (UniProt Q6N075), the log2 fold change was -0.057.

As to LARP4B (UniProt Q92615), the log2 fold change was -0.092.

Regarding LAMP2 (UniProt P13473), the log2 fold change is 0.014.

Regarding MAGEC2 (UniProt Q9UBF1), the log2 fold change is 0.

Regarding IGFBP4 (UniProt P22692), the log2 fold change is -0.007.

As to ILF3 isoform 7 (UniProt Q12906), the log2 fold change was 0.297.

On to LTV1 (UniProt Q96GA3), for which the log2 fold change is 0.009.

On to MICU2 (UniProt Q8IYU8), for which the log2 fold change is -0.001.

Turning to MCUR1 (UniProt Q96AQ8), the log2 fold change was -0.004.

KDM1A isoform 2 (UniProt O60341): the log2 fold change is -0.001.

Regarding LEMD2 (UniProt Q8NC56), the log2 fold change is 0.011.

For LRRFIP1 (UniProt Q32MZ4), the log2 fold change was -0.016.

For LPIN1 isoform 7 (UniProt Q14693), the log2 fold change is -0.079.

With MFN1 (UniProt Q8IWA4), the log2 fold change was 0.02.

With KIF1B isoform 4 (UniProt O60333), the log2 fold change is -0.064.

In the case of MFGE8 (UniProt Q08431), the log2 fold change is -0.039.

In the case of MCCC2 (UniProt Q9HCC0), the log2 fold change is -0.047.

Consider MICU1 isoform 3 (UniProt Q9BPX6), for which the log2 fold change is -0.022.

As for LARP1 (UniProt Q6PKG0), the log2 fold change was -0.028.

Regarding MEPCE (UniProt Q7L2J0), the log2 fold change was -0.123.

On to MAD2L1 (UniProt Q13257), for which the log2 fold change was -0.012.

On to KCTD2 (UniProt Q14681), for which the log2 fold change is -0.076.

As to LYPLA2 (UniProt O95372), the log2 fold change is -0.026.

For INPP5B (UniProt P32019), the log2 fold change was 0.014.

As to IPO11 isoform 2 (UniProt Q9UI26), the log2 fold change was 0.039.

In the case of MARCKS (UniProt P29966), the log2 fold change was -0.007.

As for KIF2C (UniProt Q99661), the log2 fold change is 0.032.

Turning to LPCAT3 (UniProt Q6P1A2), the log2 fold change was 0.363 (active).

Turning to KTN1 (UniProt Q86UP2), the log2 fold change is 0.063.

Consider MIF (UniProt P14174), for which the log2 fold change was -0.052.

As to LUC7L3 (UniProt O95232), the log2 fold change was 0.052.

For the target LUC7L (UniProt Q9NQ29), the log2 fold change was 0.109.

For the target KPNA1 (UniProt P52294), the log2 fold change is 0.047.

On to KSR1 (UniProt Q8IVT5), for which the log2 fold change is -0.021.

MAP2K2 (UniProt P36507): the log2 fold change is -0.018.

Compound in a further assay: Cn1cc(-c2ccc3c(c2)CCN3C(=O)Cc2cccc(C(F)(F)F)c2)c2c(N)ncnc21
The assay is described as above. In short, it runs like this: as §1
Turning to MIEF1 (UniProt Q9NQG6), the log2 fold change was 0.09.

As to LDAH isoform 2 (UniProt Q9H6V9), the log2 fold change was 0.082.

Turning to MAPKAPK2 (UniProt P49137), the log2 fold change is -0.014.

With LIAS (UniProt O43766), the log2 fold change is -0.017.

On to MFSD5 isoform 2 (UniProt Q6N075), for which the log2 fold change is -0.048.

In the case of LARP4B (UniProt Q92615), the log2 fold change was -0.052.

Regarding LAMP2 (UniProt P13473), the log2 fold change is 0.048.

For the target MAGEC2 (UniProt Q9UBF1), the log2 fold change is -0.056.

With IGFBP4 (UniProt P22692), the log2 fold change was 0.116.

On to ILF3 isoform 7 (UniProt Q12906), for which the log2 fold change was -0.179.

Take LTV1 (UniProt Q96GA3): the log2 fold change is -0.112.

Regarding MICU2 (UniProt Q8IYU8), the log2 fold change was -0.022.

MCUR1 (UniProt Q96AQ8): the log2 fold change was 0.031.

In the case of KDM1A isoform 2 (UniProt O60341), the log2 fold change is -0.002.

For LEMD2 (UniProt Q8NC56), the log2 fold change was 0.089.

LRRFIP1 (UniProt Q32MZ4): the log2 fold change was 0.024.

In the case of LPIN1 isoform 7 (UniProt Q14693), the log2 fold change was -0.025.

On to MFN1 (UniProt Q8IWA4), for which the log2 fold change is 0.032.

Turning to KIF1B isoform 4 (UniProt O60333), the log2 fold change is -0.044.

With MFGE8 (UniProt Q08431), the log2 fold change was -0.057.

As to MCCC2 (UniProt Q9HCC0), the log2 fold change was 0.04.

Consider MICU1 isoform 3 (UniProt Q9BPX6), for which the log2 fold change was -0.012.

With LARP1 (UniProt Q6PKG0), the log2 fold change is -0.067.

Take MEPCE (UniProt Q7L2J0): the log2 fold change is 0.023.

In the case of MAD2L1 (UniProt Q13257), the log2 fold change is -0.001.

For the target KCTD2 (UniProt Q14681), the log2 fold change is -0.102.

Take LYPLA2 (UniProt O95372): the log2 fold change is 0.175.

Turning to INPP5B (UniProt P32019), the log2 fold change is -0.005.

Turning to IPO11 isoform 2 (UniProt Q9UI26), the log2 fold change was -0.008.

As to MARCKS (UniProt P29966), the log2 fold change is 0.033.

Turning to KIF2C (UniProt Q99661), the log2 fold change was 0.053.

Consider LPCAT3 (UniProt Q6P1A2), for which the log2 fold change was 0.153.

Regarding KTN1 (UniProt Q86UP2), the log2 fold change is -0.081.

MIF (UniProt P14174): the log2 fold change was 0.067.

For LUC7L3 (UniProt O95232), the log2 fold change was 0.007.

Consider LUC7L (UniProt Q9NQ29), for which the log2 fold change was -0.095.

As to KPNA1 (UniProt P52294), the log2 fold change is -0.089.

Turning to KSR1 (UniProt Q8IVT5), the log2 fold change was 0.003.

For the target MAP2K2 (UniProt P36507), the log2 fold change is 0.023.
